Measurements published in PubChem BioAssay AID588345 (Broad Institute, 2011).
Among all 1,300 compounds or so, about 850 (65%) were called active. Another 1% or so got no clear call; they are omitted. No rule for the calls is given here. The set was probably picked from earlier hits. The list is a sample of the results. Entries with a potency or affinity are not part of this list.

These compounds were tested against Dual specificity tyrosine-phosphorylation-regulated kinase 1A (Rattus norvegicus) (UniProt Q63470) (assay: rat Dyrk1A kinase inhibitors, dose response, biochemical, cherry-pick, plate reader, 2124-01 (AID 588345)). Settings: Dyrk1A kinase biochemical assay; series mostly up to 12 µM; activity change, negative = inhibition: at the top concentration.

Activity change, negative = inhibition, inactive:
Cc1cc(=O)oc2ccc(OC(=O)c3cccc(S(=O)(=O)N4CCOCC4)c3)cc12 18.6%
CCc1cc2c(NC3CCCC3)ncnc2s1 12.8%
COc1cccc(Nc2nc(NCCO)c3ccccc3n2)c1 -31.2%
CCCCCC1CC(CC(C)C(=O)Nc2nncs2)C(=O)O1 (centres undefined) -3.8%
CCC(C)NC(=O)C1CCCN(S(=O)(=O)c2ccc3c(c2)CC(C)N3C(=O)C2CC2)C1 (centres undefined) -4.01%
Clc1ccc(C2CC(c3cccs3)n3ncnc3N2)c(Cl)c1 (centres undefined) 17%
O=C(Cn1c(-c2cncs2)nc2ccccc21)NCc1ccccc1 -0.95%
Cn1c(=O)[nH]c2cc3ccccc3cc21 -26.9%
S=c1sc2ccccc2n1CCc1ccncc1 18.3%
COc1ccc(N(CC(=O)Nc2ccc3c(c2)OCCO3)S(=O)(=O)c2c(C)nn(C)c2C)cc1 -4.22%
CC(C)(C)C1=Nn2c(nnc2-c2ccccc2F)SC1 9.33%
O=C(Nc1ccc2cn[nH]c2c1)c1c(Cl)cccc1Cl -27.4%
COc1ccc(N/C=C2\C(=O)CCc3c2oc2cc(Cl)c(O)c(Cl)c32)cc1 3.91%
Oc1c(Cl)c(Cl)c2ncccc2c1Cl 1.52%
Fc1ccccc1-c1nc(-c2ccc(-c3nn[nH]n3)cc2)no1 -18.5%
Oc1cccc2c(-c3nn[nH]n3)ccnc12 -23.7%
COc1ccc(-c2cn[nH]c2C)cc1 5.41%
Cc1cc(C)c(CN2CCN(C(=O)Cn3ccc(N)nc3=O)CC2)c(C)c1 -5.75%
CCCCCCCCCCCCN1[C@@H](CC(=O)OC)c2cc(C(F)(F)F)ccc2S1(=O)=O -2.65%
CC(=O)c1cccc(NC(=O)Nc2ccc3c(c2)N(C)C(=O)CS3)c1 -33.8%
CSc1nnc(-c2cc3c(-c4ccccc4)nn(C)c3s2)n1C -1.21%
Cn1cnc2c(=O)sc3ccccc3c21 12.6%
O=C(C1CC(=O)N(C2CCCC2)C1)N1CCN(c2ccc(F)cc2)CC1 (centres undefined) -6.71%
c1csc(CNc2ncnc3ccc(-c4ccc5c(c4)OCCO5)cc23)c1 -0.763%
O=C(NCc1ccccc1)C1=C[C@H](c2ccccc2)C[C@H](OCc2ccc(CO)cc2)O1 -7.49%
c1ccc(-c2nnc(CSc3ccc4c(c3)OCCO4)o2)cc1 -3.53%
O=[N+]([O-])c1ccc2c(c1)C(=NO)c1cc(F)ccc1-2 -3.6%
O=C(O)CCC(=O)Nc1ccc(N2CCCCCC2)cc1 8.95%
Cc1cccc(Nc2nc(N)c([N+](=O)[O-])c(N3CCC(C)CC3)n2)c1 -14.7%
COC(=O)c1nccc2c1[nH]c1ccccc12 -5.75%
CCC1NC(C(=O)O)Cc2c1[nH]c1ccccc21 (centres undefined) -58%
CC(C)C[C@H]1COCCS(=O)(=O)N1Cc1ccc(Cl)c(Cl)c1 5.26%
CCOC(=O)Cn1c(-c2cccnc2Cl)nc2ccccc21 0.621%
O=C(CN1CCOCC1)Nc1nc2ccc([N+](=O)[O-])cc2s1 3.97%
CC1CCc2nc(NC(=O)CN3CCN(Cc4ccc5c(c4)OCO5)CC3)sc2C1 (centres undefined) -4.24%
CC1CCc2nc(NC(=O)c3ccc(N4C(=O)CCC4=O)cc3)sc2C1 (centres undefined) 7.56%
Cc1noc(C)c1-c1ccc2ncnc(NC(C)c3ccco3)c2c1 (centres undefined) 8.27%
O=C(Nc1cccc(Cl)c1)ON=C1c2ccccc2-c2ccccc21 3.04%
CCC(=O)Nc1c(C#N)c2nc3ccccc3nc2n1-c1ccccc1C 4.55%
Cc1ccc(NC(=S)Nc2ccc3cn[nH]c3c2)cc1 5.74%
COc1ccc2c(c1)C(=O)N1[C@H]3c4cc(C)ccc4OC[C@@H]3[C@H](c3ccccc3)[C@]1(C)C(=O)N2 11.7%
Cc1c(C(=O)O)sc2nc(-c3cccs3)cc(C(F)(F)F)c12 7.06%
O=C1CCCC2=C1Sc1ccc(Cl)cc1N2 4.76%
O=C1c2ccccc2S(=O)(=O)N1Cc1nnc(-c2ccccc2Br)o1 7.82%
CC(C)=CCc1cc(-c2oc3cc(O)cc(O)c3c(=O)c2O)ccc1O -82.8%
O=C(Nc1ncc2c(n1)-c1ccccc1CC2)c1ccc(Cl)cc1 -60.6%
CCOCCCNC(=O)C(NC(=O)c1ccc(=O)[nH]c1)c1ccc(Cl)cc1 (centres undefined) 14.2%
Cc1cccc(C(C)n2nnc3ccccc32)c1O (centres undefined) 12.8%
O=c1cc(-c2ccc(O)cc2)oc2c(O)c(O)c(O)c(O)c12 -19.7%
O=c1oc(-c2ccc(O)c(O)c2)cc2cc(O)cc(O)c12 16%
CN(C)CCCOC(=O)COc1ccc(Br)cc1 8.36%
CCn1c(NC(=O)c2ccccc2)c(-c2cccs2)c(=O)c2ccccc21 10.9%
CCN(CC)C(=O)Oc1ccc2c(c1)O/C(=C\c1ccco1)C2=O 8.84%
O=c1cc(-c2ccco2)oc2c1ccc1ccccc12 -51.9%
COc1cc(/C=C2\SC(N)=NC2=O)ccc1O -2.03%
OC(c1cc(C(F)(F)F)nc2c(Cl)cc(Cl)cc12)C1CCCCN1 (centres undefined) -7.03%
O=C(O)c1cccc2c1/C(=N/O)c1ccccc1-2 5.06%
CCn1c2ccccc2c2nc3cc(C(=O)O)ccc3nc21 0.717%
COc1ccc(NC(=S)N(CCc2c(C)[nH]c3ccccc23)Cc2cccnc2)cc1 8.34%
S=C(Nc1cccnc1)Nc1cccc2cnccc12 15.1%
Cc1cc2nncn2c2ccccc12 -2.5%
COc1ccc(NC(=O)N(C)C[C@H]2Oc3c(NS(=O)(=O)c4cccs4)cccc3C(=O)N([C@@H](C)CO)C[C@@H]2C)cc1 -6.15%
C[C@@H]1C=C(C(=O)NCc2nc3ccccc3[nH]2)O[C@H](OCCCCO)C1 -1.23%
O=C1CN(C(=O)C2CCC(=O)N(CCc3ccc(Cl)cc3)C2)CCN1 (centres undefined) -3.16%
COc1ccc2oc(N)c(C=O)c(=O)c2c1 15.7%
COc1ccc2nc(C)c3c(c2c1)OC(C(C)(Cl)Br)C3 (centres undefined) 0.503%
c1cnc2ncc3sccc3c2c1 1.55%
O=c1c(O)c(-c2ccccc2)oc2cc(O)cc(O)c12 -30.9%
O=c1c(O)c(-c2cc(O)c(O)c(O)c2)oc2cc(O)cc(O)c12 -91.1%
Cc1cccc(CNc2ncnc3ccc(-c4ccc5c(c4)OCO5)cc23)c1 -5.35%
O=C(CN1CCOCC1)Nc1nc2ccc(F)cc2s1 0.711%
NC(=O)c1cc2ccc(O)cc2oc1=Nc1ccccc1 -0.226%
COc1ccc(OC)c(N=c2oc3cc(O)ccc3cc2C(N)=O)c1 19%
COc1ccc2nc(-n3c(O)c(C4=c5ccccc5=NC4=O)[nH]c3=S)sc2c1 -2.12%
